Test results from PubChem BioAssay (NCI).
Several values for one entry are separate records, joined by “and”; a condition that tells them apart may be missing. Equal entries are not always repeated. Compounds without any hit were thinned out: in the full panel of roughly 83,000, 20% have a hit.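 Plates (96-well) were seeded with cells, treated with compound at one concentration, and incubated for 48 hours before percent growth was determined.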 Unmarked numbers belong to inactive results. Activity calls are given as the source filed them. Rule for the calls: active = growth percent below 10; inactive = the rest.

Test system: NCI-H322M lung
Assay: NCI-60 one-dose screen, 48 h (100 = growth as untreated, 0 = no growth, -100 = all killed)
Settings: 10 µM unless noted

SMILES | growth
NS(=O)(=O)c1ccc(Nc2nc(N/N=C/c3cc(Br)c(O)c(Br)c3)nc(Nc3ccccc3)n2)cc1 | 37.6%
COc1ccc2c(c1)C(Sc1ccc(Cl)cc1)c1c(nc(N)c(C#N)c1N)O2 (configuration not stated) | 86.4%
CS(=O)(=O)Nc1cccc(-n2c(COc3ccc(OC(F)(F)F)cc3)nc3ccccc32)c1 | 101% and 121%
OCCn1cc(-c2nc3ccc4[nH]ncc4c3c3c2CCCC3)cn1 | 68.5%
Cn1cc(-c2cc(N)n3nc(-c4c[nH]c5ccc(F)cc45)cc3n2)c2cccnc21 | -37.5% (active)
COc1ccc2c(c1)N=c1c-2cc2c(O)[nH]c(=S)n2c1=O | 78.1%
O=C(NN1C(=O)/C(=C/C=C/c2ccc([N+](=O)[O-])o2)SC1=S)c1ccncc1 | -16.3% (active)
Cn1cc(-c2cc(N)n3nc(-c4c[nH]c5ccccc45)cc3n2)c2cc(Br)ccc21 | -37.2% (active)
Cn1cc(-c2cc(N)n3nc(-c4c[nH]c5ccccc45)cc3n2)c2ccccc21 | -80% (active)
O=C1c2cccc3c(N4CCN(c5ccccc5)CC4)ccc(c23)C(=O)N1c1cccc(-c2nn(-c3ccccc3)cc2-c2nc3ccccc3s2)c1 | 97%
O=C(c1ccc(O)cc1)C1[C@H](c2ccccc2Br)[C@@H](c2ccccc2)NC12C(=O)Nc1ccccc12 (some centres not stated) | 61.6%
COc1ccc(-c2cc(C(=O)N=Nc3c(O)[nH]c4ccc(Cl)cc34)c3ccccc3n2)cc1 | 79%
